{"source": "PubChem BioAssay (Tox21)", "note": "Unmarked numbers belong to inactive results. Inconclusive results are not listed. A call without a number means that no potency is given here. Active and inactive are the calls of the source. Unless noted, the call rests on the fitted dose curve.", "data": [{"assay": "qHTS assay to identify small molecule antagonists of the sonic hedgehog signaling (Shh) pathway - cell viability counter screen (AID 1259367; active means well fitted cell-killing curve with a large enough effect in the repeat runs; further: nearly all actives have a fitted effect of over 55% in size; further: potency means the concentration at half of the fitted maximal effect)", "details": "NIH/3T3 Gli1-Luc viability, CellTiter-Fluor, 24 h; series mostly up to 92.4 µM", "outline": "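Cytotoxicity was assessed in parallel with Shh reporter activity by measuring live-cell protease fluorescence (CellTiter-Fluor) in NIH/3T3 cells stably carrying Gli1-Luc, treated with compound under conditioned medium stimulation for 23 hr plus 1 hr reagent incubation.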", "values": [{"smiles": "S=c1nccc[nH]1", "Potency": "inactive"}, {"smiles": "CCc1ccc(Br)cc1", "Potency": "inactive"}, {"smiles": "Cc1cc(C(C)(C)C)c(O)c(C)c1Cn1c(=O)n(Cc2c(C)cc(C(C)(C)C)c(O)c2C)c(=O)n(Cc2c(C)cc(C(C)(C)C)c(O)c2C)c1=O", "Potency": "inactive"}, {"smiles": "CC1=CCC(=C(C)C)CC1", "Potency": "inactive"}, {"smiles": "CCCCCc1ccc(Cl)cc1", "Potency": "inactive"}, {"smiles": "Clc1nnc(Cl)c2ccccc12", "Potency": "inactive"}, {"smiles": "CC1(C)CC(O)CC(C)(C)N1", "Potency": "inactive"}, {"smiles": "C=CC(C)(CCC=C(C)C)OC=O", "note": "(stereo unspecified)", "Potency": "inactive"}, {"smiles": "COc1ccc2c(c1)c(CC(=O)OC/C=C(\\C)CC/C=C(\\C)CCC=C(C)C)c(C)n2C(=O)c1ccc(Cl)cc1", "Potency": "inactive"}, {"smiles": "c1cnccn1", "Potency": "inactive"}, {"smiles": "O=C(Nc1ccc2c(O)c(N=Nc3ccc(N=Nc4ccc(S(=O)(=O)O)cc4)cc3)c(S(=O)(=O)O)cc2c1)c1ccccc1", "Potency": "21.7 µM (active)"}, {"smiles": "C1CCC(SSC2CCCCC2)CC1", "Potency": "inactive"}, {"smiles": "OC1CCCc2ccccc21", "note": "(stereo unspecified)", "Potency": "inactive"}, {"smiles": "CCO[Si](OCC)(OCC)OCC", "Potency": "inactive"}, {"smiles": "CCn1c2ccccc2c2cc([N+](=O)[O-])ccc21", "Potency": "inactive"}, {"smiles": "O=C(O)c1cccc(C(F)(F)F)c1", "Potency": "inactive"}]}, {"assay": "qHTS assay to identify small molecule agonists of the sonic hedgehog signaling (Shh) pathway (AID 1259368); further: nearly all actives have a fitted effect of over 15% in size", "details": "NIH/3T3 Gli1-Luc reporter, luciferase, 24 h; series mostly up to 92.4 µM", "outline": "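Quantitative high-throughput format using a Gli1-driven firefly luciferase reporter line derived from NIH/3T3 cells. After a 24 hr compound treatment at 37 C and 5% CO2, luminescence reported Gli1 response element activity.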", "values": [{"smiles": "S=c1nccc[nH]1", "Potency": "inactive"}, {"smiles": "CCc1ccc(Br)cc1", "Potency": "inactive"}, {"smiles": "O=C(O)Cc1ccc2c(c1)C(=O)c1ccccc1CO2", "Potency": "inactive"}, {"smiles": "Cc1cc(C(C)(C)C)c(O)c(C)c1Cn1c(=O)n(Cc2c(C)cc(C(C)(C)C)c(O)c2C)c(=O)n(Cc2c(C)cc(C(C)(C)C)c(O)c2C)c1=O", "Potency": "inactive"}, {"smiles": "CC(C)CCCCCOC(=O)CCS", "Potency": "inactive"}, {"smiles": "OC[C@@H](O)[C@@H](O)CO", "Potency": "inactive"}, {"smiles": "c1ccc(SSc2ccccc2)cc1", "Potency": "inactive"}, {"smiles": "CC1=CCC(=C(C)C)CC1", "Potency": "inactive"}, {"smiles": "O=S(=O)(O)c1ccccc1/C=C/c1ccc(-c2ccc(/C=C/c3ccccc3S(=O)(=O)O)cc2)cc1", "Potency": "inactive"}, {"smiles": "CCCCCc1ccc(Cl)cc1", "Potency": "inactive"}, {"smiles": "CCCC(=O)OCOC(=O)C1=C(C)NC(C)=C(C(=O)OC)C1c1cccc(Cl)c1Cl", "note": "(stereo unspecified)", "Potency": "inactive"}, {"smiles": "CCN(CCN)c1cccc(C)c1", "Potency": "inactive"}, {"smiles": "Clc1nnc(Cl)c2ccccc12", "Potency": "inactive"}, {"smiles": "[Cu+]", "Potency": "inactive"}, {"smiles": "O=C(O)O", "activity change": "0.72% [at 8.39 µM, hits give high values]"}, {"smiles": "COc1cc(C)ccc1O", "Potency": "inactive"}, {"smiles": "C=CC(C)(CCC=C(C)C)OC=O", "note": "(stereo unspecified)", "Potency": "inactive"}, {"smiles": "C=CC(=O)OCCOC(=O)C=C", "Potency": "inactive"}, {"smiles": "Fc1ccc(C(c2ccc(F)cc2)N2CCNCC2)cc1", "Potency": "inactive"}, {"smiles": "O=C(c1ccc(O)c(O)c1)c1ccc(O)cc1O", "Potency": "inactive"}, {"smiles": "O=C(Oc1ccccc1)Oc1ccccc1", "Potency": "inactive"}, {"smiles": "CC(C)(C)c1csc(-c2cc3cc(OCc4ccccc4CC(=O)O)ccc3o2)n1", "Potency": "inactive"}, {"smiles": "COc1ccc2c(c1)c(CC(=O)OC/C=C(\\C)CC/C=C(\\C)CCC=C(C)C)c(C)n2C(=O)c1ccc(Cl)cc1", "Potency": "inactive"}, {"smiles": "c1cnccn1", "Potency": "inactive"}, {"smiles": "CCCCOC(=O)CO", "Potency": "inactive"}, {"smiles": "[Cl][Pt-2]([Cl])([Cl])[Cl]", "Potency": "inactive"}, {"smiles": "O=C(Nc1ccc2c(O)c(N=Nc3ccc(N=Nc4ccc(S(=O)(=O)O)cc4)cc3)c(S(=O)(=O)O)cc2c1)c1ccccc1", "Potency": "inactive"}, {"smiles": "C1CCC(SSC2CCCCC2)CC1", "Potency": "inactive"}, {"smiles": "CC(C)(C)C1CCC(=O)CC1", "Potency": "inactive"}, {"smiles": "COC(=O)c1ccccc1OC", "Potency": "inactive"}, {"smiles": "OC1CCCc2ccccc21", "note": "(stereo unspecified)", "Potency": "inactive"}, {"smiles": "Cc1c(C)c([N+](=O)[O-])c(C(C)(C)C)c([N+](=O)[O-])c1C", "Potency": "inactive"}, {"smiles": "CCO[Si](OCC)(OCC)OCC", "Potency": "inactive"}, {"smiles": "CCn1c2ccccc2c2cc([N+](=O)[O-])ccc21", "Potency": "inactive"}, {"smiles": "CCCCN(CCCC)CC(O)c1cc(Cl)cc2c1-c1ccc(Cl)cc1/C2=C/c1ccc(Cl)cc1", "note": "(stereo unspecified)", "Potency": "inactive"}, {"smiles": "O=C(O)c1cccc(C(F)(F)F)c1", "Potency": "inactive"}, {"smiles": "C[Si](Cl)(c1ccccc1)c1ccccc1", "Potency": "inactive"}]}, {"assay": "qHTS assay to identify small molecule antagonists of the sonic hedgehog signaling (Shh) pathway (AID 1259369); further: nearly all actives have a fitted effect of over 45% in size; further: potency means the concentration at half of the fitted maximal effect", "details": "NIH/3T3 Gli1-Luc reporter, Shh antagonist, luminescence 24 h; series mostly up to 92.4 µM", "outline": "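Stable Gli1-Luc reporter NIH/3T3 clone; quantitative HTS in stimulated mode with conditioned medium. Luminescence measured after 24hr compound treatment at 37 C.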", "values": [{"smiles": "O=C(O)Cc1ccc2c(c1)C(=O)c1ccccc1CO2", "Potency": "inactive"}, {"smiles": "Cc1cc(C(C)(C)C)c(O)c(C)c1Cn1c(=O)n(Cc2c(C)cc(C(C)(C)C)c(O)c2C)c(=O)n(Cc2c(C)cc(C(C)(C)C)c(O)c2C)c1=O", "Potency": "inactive"}, {"smiles": "CC(C)CCCCCOC(=O)CCS", "Potency": "inactive"}, {"smiles": "OC[C@@H](O)[C@@H](O)CO", "Potency": "inactive"}, {"smiles": "CC1=CCC(=C(C)C)CC1", "Potency": "inactive"}, {"smiles": "O=S(=O)(O)c1ccccc1/C=C/c1ccc(-c2ccc(/C=C/c3ccccc3S(=O)(=O)O)cc2)cc1", "Potency": "inactive"}, {"smiles": "CCCC(=O)OCOC(=O)C1=C(C)NC(C)=C(C(=O)OC)C1c1cccc(Cl)c1Cl", "note": "(stereo unspecified)", "Potency": "inactive"}, {"smiles": "CCN(CCN)c1cccc(C)c1", "Potency": "7.77 µM (active)"}, {"smiles": "[Cu+]", "Potency": "inactive"}, {"smiles": "CC1(C)CC(O)CC(C)(C)N1", "Potency": "inactive"}, {"smiles": "COc1cc(C)ccc1O", "Potency": "inactive"}, {"smiles": "C=CC(C)(CCC=C(C)C)OC=O", "note": "(stereo unspecified)", "Potency": "inactive"}, {"smiles": "C=CC(=O)OCCOC(=O)C=C", "Potency": "inactive"}, {"smiles": "Fc1ccc(C(c2ccc(F)cc2)N2CCNCC2)cc1", "Potency": "2.98 µM (active)"}, {"smiles": "O=C(c1ccc(O)c(O)c1)c1ccc(O)cc1O", "Potency": "2.43 µM (active)"}, {"smiles": "O=C(Oc1ccccc1)Oc1ccccc1", "Potency": "inactive"}, {"smiles": "CC(C)(C)c1csc(-c2cc3cc(OCc4ccccc4CC(=O)O)ccc3o2)n1", "Potency": "inactive"}, {"smiles": "COc1ccc2c(c1)c(CC(=O)OC/C=C(\\C)CC/C=C(\\C)CCC=C(C)C)c(C)n2C(=O)c1ccc(Cl)cc1", "Potency": "inactive"}, {"smiles": "c1cnccn1", "Potency": "inactive"}, {"smiles": "CCCCOC(=O)CO", "Potency": "inactive"}, {"smiles": "C1CCC(SSC2CCCCC2)CC1", "Potency": "inactive"}, {"smiles": "COC(=O)c1ccccc1OC", "Potency": "inactive"}, {"smiles": "OC1CCCc2ccccc21", "note": "(stereo unspecified)", "Potency": "inactive"}, {"smiles": "Cc1c(C)c([N+](=O)[O-])c(C(C)(C)C)c([N+](=O)[O-])c1C", "Potency": "inactive"}, {"smiles": "CCO[Si](OCC)(OCC)OCC", "Potency": "inactive"}, {"smiles": "CCn1c2ccccc2c2cc([N+](=O)[O-])ccc21", "Potency": "inactive"}, {"smiles": "O=C(O)c1cccc(C(F)(F)F)c1", "Potency": "inactive"}, {"smiles": "C[Si](Cl)(c1ccccc1)c1ccccc1", "Potency": "inactive"}]}]}
